Test results from the supplement of paper PMC13380429.

System: Vero E6 infected with SARS-CoV-2
Assay: inhibition of SARS-CoV-2 cytopathic effect; higher = more antiviral protection, active = above 15
Conditions: 48 h

Measured: inhibition of SARS-CoV-2 cytopathic effect

CC(C)Oc1ccc2c(=O)c3cc(C(=O)O)ccc3oc2c1
inactive: 1 nM -2.35% | 8.33 nM -1.43% | 100 nM -1.13% | 833.33 nM -1.68% | 10000 nM -1%

O=C(N[C@H]1CN2CCC1CC2)c1ccc(Cl)cc1
inactive: 1 nM 1.35% | 8.33 nM 0.97% | 100 nM 1.21% | 833.33 nM 0.86% | 10000 nM 1.51%

CC(C)Cn1cnc2c(N)nc3ccccc3c21 [imiquimod]
inactive: 1 nM 1.22% | 8.33 nM 1.42% | 100 nM -0.63% | 833.33 nM 2.38% | 10000 nM 0.63%

O=c1c2ccccc2[se]n1-c1ccccc1 [Ebselen]
inactive: 1 nM 2.29% | 8.33 nM 0.73% | 100 nM 0.59% | 833.33 nM 1.45% | 10000 nM 1.28%

Cn1cc(C(F)(F)F)nc1-c1ccc(OCC(O)CNCCOc2ccc(O)c(C(N)=O)c2)cc1 (stereo not given)
inactive: 1 nM -0.25% | 8.33 nM -0.6% | 100 nM 0.3% | 833.33 nM -1.37% | 10000 nM 1.34%

Cc1cc(CC(C)CC(C)(C)C)n(O)c(=O)c1 (stereo not given) [piroctone-olamine]
inactive: 1 nM -1.12% | 8.33 nM 3.7% | 100 nM 3.23% | 833.33 nM 1.26% | 10000 nM -1.5%

NCCC[C@H](N)C(=O)O [ornithine]
inactive: 1 nM -1.52% | 8.33 nM -1.05% | 100 nM -1.8% | 833.33 nM -2.37% | 10000 nM 2.35%

CCc1cc2c(s1)-n1c(C)nnc1CN=C2c1ccccc1Cl [etizolam]
inactive: 1 nM 2.37% | 8.33 nM 2.54% | 100 nM -2.3% | 833.33 nM 3.16% | 10000 nM 2.75%

COc1ccc([C@]2(C#N)CC[C@@H](C(=O)O)CC2)cc1OC1CCCC1 [cilomilast]
inactive: 1 nM -1.82% | 8.33 nM -3.26% | 100 nM -2.36% | 833.33 nM -1.23% | 10000 nM -0.83%

O=C(O)[C@H]1CCCN(CCC=C(c2ccccc2)c2ccccc2)C1 (racemic)
inactive: 1 nM -0.52% | 8.33 nM -1.42% | 100 nM -2.13% | 833.33 nM -4.16% | 10000 nM -2.22%

NC[C@H]1O[C@H](O[C@H]2[C@H](O)[C@@H](O[C@H]3O[C@H](CO)[C@@H](O)[C@H](N)[C@H]3O)[C@H](N)C[C@@H]2N)[C@H](N)C[C@@H]1O [tobramycin]
inactive: 1 nM -1.08% | 8.33 nM 1.78% | 100 nM -0.88% | 833.33 nM 0.11% | 10000 nM 0.19%

CN(c1nccc(=O)[nH]1)C1CCN(c2nc3ccccc3n2Cc2ccc(F)cc2)CC1 [mizolastine]
inactive: 1 nM -1.24% | 8.33 nM -0.74% | 100 nM 0.47% | 833.33 nM 0.93% | 10000 nM -1.33%

CC(CCc1ccccc1)NC(C)C(O)c1ccc(O)cc1 (stereo not given) [buphenine]
inactive: 1 nM 1.42% | 8.33 nM 1.45% | 100 nM -1.15% | 833.33 nM -0.63% | 10000 nM -2.78%

Cn1cc(/C=C2\C(=O)Nc3cccnc32)c2ccccc21
inactive: 1 nM -2.16% | 8.33 nM -2.36% | 100 nM 2.94% | 833.33 nM 0.64% | 10000 nM 4.71%

Nc1c(CC(=O)O)cccc1C(=O)c1ccccc1 [amfenac]
inactive: 1 nM 0.42% | 8.33 nM 0.91% | 100 nM 1.2% | 833.33 nM -0.82% | 10000 nM -2.19%

COc1ccc(-c2cc(=O)c3c(O)cc(O)cc3o2)cc1O [diosmetin]
inactive: 1 nM -0.61% | 8.33 nM -0.9% | 100 nM -1.66% | 833.33 nM -3.02% | 10000 nM 2.95%

CCC(=O)O[C@H]1CC[C@H]2[C@@H]3CCC4=CC(=O)CC[C@]4(C)[C@H]3CC[C@]12C
inactive: 1 nM -13.2% | 8.33 nM -10.2% | 100 nM -12.5% | 833.33 nM -13.3% | 10000 nM -14%

CCCCOc1ccc(-c2cncc(C(=O)NCc3cccnc3N3CCOCC3)c2)cc1Cl
inactive: 1 nM -0.69% | 8.33 nM -2.48% | 100 nM -0.55% | 833.33 nM -1.43% | 10000 nM -3.95%

COc1ccc(-c2oc3c(CC=C(C)C)c(O[C@@H]4O[C@H](CO)[C@@H](O)[C@H](O)[C@H]4O)cc(O)c3c(=O)c2O[C@@H]2O[C@@H](C)[C@H](O)[C@@H](O)[C@H]2O)cc1 [icariin]
inactive: 1 nM 4.38% | 8.33 nM 3.84% | 100 nM 1.25% | 833.33 nM -0.92% | 10000 nM -4.04%
